The list is not random: actives were taken first. Their share in the collection is about 7.9%.
HT1080 IDH1KD tx – qHTS for induction of synthetic lethality in tumor cells producing 2HG: qHTS for the HT-1080-IDH1KD cell line | HT-1080 IDH1 knockdown viability, ATP luminescence, 48 h | Potency, µM (series often up to 46.1 µM), inactives show top-dose activity, negative = toxicity, hits mostly cytotoxic | 360,000 compounds, 2% hits;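 further: 0% = DMSO wells and -100% = cell-free medium wells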
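Cytotoxicity counter-line: IDH1KD HT-1080, 48 h, CellTiter-Glo. Curves classed by r2, magnitude and activity.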
HT1080-NT tox – qHTS for induction of synthetic lethality in tumor cells producing 2HG: qHTS for the HT-1080-NT fibrosarcoma cell line; Potency, µM (doses to about 46.1 µM), without a hit: at the top dose activity, negative = less viability, actives largely listed as cytotoxic; 360,000 compounds, 1.6% hits; AID 686970, 2013; HT-1080-NT fibrosarcoma viability, CellTiter-Glo ATP luminescence, 48 h;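 further: NT is the 2HG producing partner of a matched IDH1 knockdown line; 0% = DMSO-treated cells and -100% = media-only wells without cells; nearly all actives have a fitted effect of over 55% in size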
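Viability by CellTiter-Glo luminescence after 48 h compound exposure at 37C of HT-1080-NT cells (750/well, RPMI, 5% FBS). % activity scaled between DMSO wells and medium-only wells, then curve-fitted and categorized by curve class.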
KB-3-1 tox – qHTS assay for MDR1-selective chemotherapeutics: Primary screen using the parental adenocarcinoma cell KB-3-1; 400,000 compounds, 1.4% hits; Potency, µM (series often up to 46.1 µM), usual class: cytotoxic; AID 1347075, 2019; KB-3-1 viability, CellTiter-Glo ATP luminescence, 72 h; further: on the % scale 0 is the no-effect control and ±100 the full control effect; nearly all actives have a fitted effect of over 60% in size
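72 h, 37 °C compound treatment of KB-3-1 parental cells; CellTiter-Glo added, 10 min, luminescence read. Data corrected against DMSO-only plates and normalized before curve fitting.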
SW480 rereplic – A quantitative high throughput screen for small molecules that induce DNA re-replication in SW480 colon adenocarcinoma cells | SW480 DNA re-replication, Hoechst DNA content imaging, 48 h | 340,000 compounds, 1.8% hits | Potency, µM (top dose mostly 46.1 µM), for the others: at the highest dose re-replication activation, actives largely listed as activators; further: % of control where 0% means no effect; nearly all actives have a fitted effect of over 55% in size
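SW480 cells exposed to compounds for 48 hr at 37 C, 5% CO2, then Hoechst-stained 40 min. Nuclear DNA content imaged by fluorescence scanning (405 nm excitation, 500-530 nm emission); re-replication scored as increased high-intensity nuclei.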
MCF10A rereplic – A quantitative high throughput screen for small molecules that induce DNA re-replication in MCF 10a normal breast cells; 350,000 compounds, 2.9% hits; Potency, µM (doses to about 46.1 µM), for the others: at the top dose activity, positive = re-replication, usual class: activators; MCF 10A DNA re-replication, Hoechst nuclear intensity, 48 h; further: % of control where 0% means no effect; nearly all actives have a fitted effect of over 50% in size
KB-V1 MDR tox – qHTS assay for MDR1-selective chemotherapeutics: Primary screen using the drug-selected MDR subline cells KB-V1; KB-V1 MDR cells viability, CellTiter-Glo, 72 h; Potency, µM (doses to about 46.1 µM), usual class: cytotoxic; 400,000 compounds, 3.4% hits; further: on the % scale 0 is the no-effect control and ±100 the full control effect; nearly all actives have a fitted effect of over 60% in size
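KB-V1, DMEM (no phenol red) + 10% FBS; cpd pin-transferred, titration series; 72 h, 37 degrees C; CellTiter-Glo, luminescence. Data normalized, curve-fit.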
* marks the source's active call; other numbers are inactive results; [ ] = remark or other dose. The call rests on the fitted dose curve; in most records, active means well fitted curve in the direction sought with a large enough effect; inconclusive means small, poorly fitted or top-dose-only effect, or another doubt; inactive means no such curve, though single readings can be large; an effect the other way counts as inactive or inconclusive. Potency means the concentration at half of the fitted maximal effect.

Screening O=S1(=O)c2ccc(Br)cc2N2CCC[C@@H]2CN1Cc1ccc(Cl)cc1 returned HT1080 IDH1KD tx 5%, HT1080-NT tox 6%, KB-3-1 tox inactive, SW480 rereplic inconclusive, MCF10A rereplic inconclusive and KB-V1 MDR tox inconclusive.
Screening Cc1cccn2c(=O)c3cc(C(=O)NCc4ccco4)c(=N)n(CCc4ccccc4)c3nc12 returned HT1080 IDH1KD tx -7%, HT1080-NT tox -22%, KB-3-1 tox inactive, SW480 rereplic 18µM*, MCF10A rereplic 2.9µM* and KB-V1 MDR tox inconclusive.
For CCC(=O)N1CCN(c2cc(N3CCCC3)c(F)cc2[N+](=O)[O-])CC1 the results were HT1080 IDH1KD tx inconclusive, HT1080-NT tox -2%, KB-3-1 tox inactive, SW480 rereplic inconclusive, MCF10A rereplic 12% and KB-V1 MDR tox inconclusive.
`COc1cccc(-n2c(SCC(N)=O)nnc2-c2c[nH]c3ccccc23)c1` gave HT1080 IDH1KD tx 5%, HT1080-NT tox 9%, KB-3-1 tox inactive, SW480 rereplic -11%, MCF10A rereplic 2% and KB-V1 MDR tox inconclusive.
Screening COC(=O)c1cn(NC(=O)/C=C/c2cc(OC)ccc2OC)c(=O)c2ccccc12 returned HT1080 IDH1KD tx -7%, HT1080-NT tox -5%, KB-3-1 tox inactive, SW480 rereplic 3%, MCF10A rereplic -31% and KB-V1 MDR tox 8.2µM*.
Cc1cccc(-n2ccnc2SCC(=O)O)c1C was read as HT1080 IDH1KD tx 24%, HT1080-NT tox 30%, KB-3-1 tox inactive, SW480 rereplic -2%, MCF10A rereplic -3% and KB-V1 MDR tox inactive.
For COC(=O)c1c(C)[nH]c(C(=O)/C=C/c2ccccc2)c1C the results were HT1080 IDH1KD tx inconclusive, HT1080-NT tox 28%, KB-3-1 tox inactive, SW480 rereplic -128%, MCF10A rereplic -46% and KB-V1 MDR tox 12µM*.
Oc1c(CN2CCN(c3ccccc3)CC2)cc(Br)c2cccnc12 was read as HT1080 IDH1KD tx inconclusive, HT1080-NT tox inconclusive, KB-3-1 tox inconclusive, SW480 rereplic 18µM*, MCF10A rereplic -2% and KB-V1 MDR tox inactive.
Screening CCC(=O)N1CCN(c2ccc(NC(=O)c3ccco3)cc2Cl)CC1 returned HT1080 IDH1KD tx 12%, HT1080-NT tox 11%, KB-3-1 tox inactive, SW480 rereplic 1%, MCF10A rereplic -2% and KB-V1 MDR tox inconclusive.
`N#C/C(=C(/O)COc1ccc(Cl)cc1)c1nc2ccccc2s1` gave HT1080 IDH1KD tx -6%, HT1080-NT tox -9%, KB-3-1 tox inconclusive, SW480 rereplic 0%, MCF10A rereplic 16µM* and KB-V1 MDR tox 13µM*.
Screening Cc1ccc2ccc(C(Nc3ccccc3)c3ccccc3)c(O)c2n1 (stereo not given) returned HT1080 IDH1KD tx inconclusive, HT1080-NT tox -8%, KB-3-1 tox 4.1µM* and KB-V1 MDR tox inconclusive.
Screening O=C(CCN1CCCCC1)c1ccc2c(c1)OCO2 returned HT1080 IDH1KD tx -2%, HT1080-NT tox -22%, KB-3-1 tox inconclusive, SW480 rereplic -1%[9.22 µM], MCF10A rereplic inconclusive and KB-V1 MDR tox inactive.
For Cc1nc(-c2ccccc2)nc2sc(C(=O)c3ccc(F)cc3)c(N)c12 the results were HT1080 IDH1KD tx 0%, HT1080-NT tox 5%, KB-3-1 tox inactive, SW480 rereplic 16µM*, MCF10A rereplic 10µM* and KB-V1 MDR tox inactive.
`CC(=O)N1CCN(C(=O)/C(C#N)=C/c2ccc3c(c2)OCO3)CC1` gave HT1080 IDH1KD tx -1%, HT1080-NT tox 12%, KB-3-1 tox inactive, SW480 rereplic -3%, MCF10A rereplic 11% and KB-V1 MDR tox inactive.
For COc1ccc(/C=C2/N=C(SC3CCOC3=O)N(c3cccc(OC)c3)C2=O)cc1 (stereo not given) the results were HT1080 IDH1KD tx 1%, HT1080-NT tox -2%, KB-3-1 tox inactive, SW480 rereplic 15%, MCF10A rereplic 19% and KB-V1 MDR tox inactive.
`COc1cccc(Nc2nc(C(N)CC(C)C)cs2)n1` (stereo not given) gave HT1080 IDH1KD tx 16µM*, HT1080-NT tox inconclusive, KB-3-1 tox inactive and KB-V1 MDR tox inactive.
Cc1ccc(C)c2[nH]c(=O)c(CN(CCN3CCCC3)C(=O)Nc3ccc(F)cc3)cc12 was read as HT1080 IDH1KD tx inconclusive, HT1080-NT tox 16µM*, KB-3-1 tox inconclusive, SW480 rereplic 1%, MCF10A rereplic inconclusive and KB-V1 MDR tox inactive.
Screening Cc1nc(N)sc1Cc1ccc2c(c1)OCO2 returned HT1080 IDH1KD tx 5%, HT1080-NT tox 1%, KB-3-1 tox inactive, SW480 rereplic -5%, MCF10A rereplic 2% and KB-V1 MDR tox inactive.
O=C(O)COc1ccc(/C=C/C(=O)c2ccc3ccccc3c2)cc1 was read as HT1080 IDH1KD tx inconclusive, HT1080-NT tox inconclusive, KB-3-1 tox inconclusive, SW480 rereplic 15%, MCF10A rereplic 18µM* and KB-V1 MDR tox inactive.
COc1ccc(CSC2=CS(=O)(=O)c3ccccc3N2)cc1 was read as HT1080 IDH1KD tx -13%, HT1080-NT tox -8%, KB-3-1 tox inactive, SW480 rereplic 3%, MCF10A rereplic 0% and KB-V1 MDR tox 23µM*.
`Cc1ccc(C)c(S(=O)(=O)Nc2ccccc2C(=O)Nc2cc(C)on2)c1` gave HT1080 IDH1KD tx inconclusive, HT1080-NT tox inconclusive, KB-3-1 tox inconclusive, SW480 rereplic inconclusive, MCF10A rereplic inconclusive and KB-V1 MDR tox inactive.
`COc1ccc(CCNC(=O)/C=C/c2ccc3ccccc3n2)cc1OC` gave HT1080 IDH1KD tx 23µM*, HT1080-NT tox inconclusive, KB-3-1 tox inconclusive, SW480 rereplic 21µM*, MCF10A rereplic 16µM* and KB-V1 MDR tox 18µM*.
COc1ccc(NC(=O)CN(C)C(=O)C(NC(=O)c2ccco2)C(C)C)cc1 (stereo not given) was read as HT1080 IDH1KD tx 3%, HT1080-NT tox -2%, KB-3-1 tox inactive, SW480 rereplic -2%, MCF10A rereplic -4% and KB-V1 MDR tox inactive.

High-throughput results (PubChem BioAssay)
